Compound activity from PubChem.
HT1080NT lethal – qHTS for induction of synthetic lethality in tumor cells producing 2HG: qHTS for the HT-1080-NT fibrosarcoma cell line; HT-1080-NT fibrosarcoma viability, CellTiter-Glo ATP luminescence, 48 h; Potency, µM (titrated, usually from 46.1 µM), for the others: at the highest dose activity, negative = less viability, usual class: cytotoxic; actives 1.6% (n = 360,000);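 note: NT is the 2HG producing partner of a matched IDH1 knockdown line; 0% = DMSO-treated cells and -100% = media-only wells without cells; nearly all actives have a fitted effect of over 55% in size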
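Toxicity toward the 2HG-producing NT line was scored as %Activity, normalised to DMSO and no-cell wells, from CellTiter-Glo luminescence after 48 hours' treatment.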
KB-V1 cytotox – qHTS assay for MDR1-selective chemotherapeutics: Primary screen using the drug-selected MDR subline cells KB-V1 | AID 1347076, 2019 | KB-V1 MDR cells viability, CellTiter-Glo, 72 h | Potency, µM (top dose mostly 46.1 µM), most hits filed as cytotoxic | actives 3.4% (n = 400,000); note: % is set by controls: 0 for no effect and ±100 for the full control effect; nearly all actives have a fitted effect of over 60% in size
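KB-V1 cells (P-gp-expressing MDR subline of KB-3-1) in phenol-red-free DMEM with 10% FBS were exposed to library compounds over a concentration series for 72 h at 37 degrees C. Viability read by CellTiter-Glo luminescence; concentration-effect curves fitted after normalization.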
HT1080 IDH1KD tx – qHTS for induction of synthetic lethality in tumor cells producing 2HG: qHTS for the HT-1080-IDH1KD cell line. HT-1080 IDH1 knockdown viability, ATP luminescence, 48 h. Potency, µM (titrated, usually from 46.1 µM), without a hit: at the top dose activity, negative = toxicity, hits mostly cytotoxic. actives 2% (n = 360,000);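 note: 0% = DMSO wells and -100% = cell-free medium wells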
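IDH1KD HT-1080 cells, 750/well, RPMI + 5% FBS; compound pinned after 2 h settling; 48 h, 37 °C; CellTiter-Glo luminescence; % activity normalised to DMSO and no-cell wells; curves fitted, classed by r2 and efficacy.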
SW480 rereplic – A quantitative high throughput screen for small molecules that induce DNA re-replication in SW480 colon adenocarcinoma cells; AID 624297, 2012; actives 1.8% (n = 340,000); Potency, µM (top dose mostly 46.1 µM), for inactives: top-dose re-replication activation, hits mostly activators; SW480 DNA re-replication, Hoechst DNA content imaging, 48 h; note: % of control where 0% means no effect; nearly all actives have a fitted effect of over 55% in size
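Per well, 250 cells were exposed to pinned compound for 48 hr. Nuclear DNA was visualised with Hoechst (40 min, 37 C) and total object intensity recorded by fluorescence scanning.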
MCF10A rereplic – A quantitative high throughput screen for small molecules that induce DNA re-replication in MCF 10a normal breast cells; AID 624296, 2012; actives 2.9% (n = 350,000); MCF 10A DNA re-replication, Hoechst nuclear intensity, 48 h; Potency, µM (highest dose often 46.1 µM), without a hit: at the top dose activity, positive = re-replication, usual class: activators; note: % of control where 0% means no effect; nearly all actives have a fitted effect of over 50% in size
KB-3-1 cytotox – qHTS assay for MDR1-selective chemotherapeutics: Primary screen using the parental adenocarcinoma cell KB-3-1; KB-3-1 viability, CellTiter-Glo ATP luminescence, 72 h; actives 1.4% (n = 400,000); AID 1347075, 2019; Potency, µM (doses to about 46.1 µM), most hits filed as cytotoxic; note: % is set by controls: 0 for no effect and ±100 for the full control effect; nearly all actives have a fitted effect of over 60% in size
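Viability of parental KB-3-1 cells, measured by CellTiter-Glo luminescence, followed a 72 h incubation at 37 °C with pinned compounds in phenol-red-free DMEM containing 10% FBS.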
* marks the source's active call; other numbers are inactive results; i = inactive; ? = inconclusive; . = no result given; [ ] = another dose, or the depositor's remark. Compounds with a hit are over-represented: about 8% of the library has one in this group of screens. Calls come from the whole dose curve; as a rule, active = well fitted curve in the direction sought with a large enough effect; inconclusive = small, poorly fitted or top-dose-only effect, or another doubt; inactive = no such curve, though single readings can be large; an effect the other way counts as inactive or inconclusive. Potency is the fitted concentration of half-maximal effect.

SMILES | HT1080NT lethal | KB-V1 cytotox | HT1080 IDH1KD tx | SW480 rereplic | MCF10A rereplic | KB-3-1 cytotox
CCC(=O)Nc1ccc(N2CCCCC2)cc1 | 3% | i | -4% | -3% | 6% | i
COC(=O)c1c(N)n(-c2ccc(OC)c(OC)c2)c2nc3ccccc3nc12 | . | i | . | . | . | i
Cc1cccc(C(=O)OC2CCOC2=O)c1O (stereo not drawn) | 3% | i | 2% | 1% | 12% | i
Cc1ccnc2c([N+](=O)[O-])cccc12 | . | i | . | . | . | i
O=C(NCc1ccc(Cl)cc1)c1cnc(N2CCCCC2)c2ccccc12 | . | i | . | . | . | i
CN(C)c1ccc(/C=C/C=C2/C=Cc3ccccc32)cc1 | . | i | . | . | . | i
CC1CCc2cc(F)ccc2N1C(=O)CSc1nnc2c(n1)[nH]c1ccccc12 (stereo not drawn) | -1% | 16µM* | ? | 2% | ? | i
O=C(Cn1c(=O)nc(-c2ccccc2)c2ccccc21)Nc1ccc(Cl)cc1F | . | i | . | . | . | i
CSc1nsc(/C=C/Nc2cccc(Cl)c2)c1C#N | -2% | i | -8% | 19% | 9.2µM* | i
Cc1cc(=O)oc2cc(OCC(=O)N3CCOCC3)c(Cl)cc12 | 5% | 9.2µM* | 6% | 3% | -6% | i
CC(=O)Nc1ccc(NC(=O)CSc2nc3ccccc3c(=O)n2CCCN2CCOCC2)cc1 | -2% | i | -18% | 7% | 0% | i
CCCCOc1ccc(S(=O)(=O)Nc2ccc(-c3ccc(N4CCC(C)CC4)nn3)cc2)cc1 | . | i | . | . | . | i
N#Cc1cc2ccccc2nc1SCC(=O)Nc1ccc(S(=O)(=O)N2CCCC2)cc1 | -19% | 4.1µM* | -26% | 14% | 24% | i
Cc1c(C(=O)OCCOc2ccccc2)[nH]c2c1C(=O)CC(c1ccc(C(C)(C)C)cc1)C2 (stereo not drawn) | . | i | . | . | . | i
NC1=NC(=Nc2ccccc2)c2ccccc21 | ? | i | ? | -1%[9.22 µM] | ? | i
CCCOc1ccc(C(=O)NNC(=S)NC(C)=O)cc1 | 7.1µM* | i | 7.1µM* | ? | ? | 16µM*
COc1ccc(NC(=S)Nc2ccc3nsnc3c2)cc1 | -25% | 18µM* | ? | 6% | 22% | i
Cc1ccc(NC(=O)c2c(C)oc3c2C2=NCCN2C=N3)cc1F | . | i | . | . | . | i
C=CCc1c(C)nc(SC)nc1Nc1ccc(C(C)=O)cc1 | -11% | 12µM* | -6%[9.24 µM] | -5% | 12% | i
CCCCNc1nc2c(S(=O)(=O)c3ccc(C)cc3)nnn2c2ccsc12 | . | i | . | . | . | i
O=P(CCCCCCCCCP(=O)(c1ccccc1)c1ccccc1)(c1ccccc1)c1ccccc1 | 18µM* | 15µM* | 23µM* | 25% | ? | ?
OC(COc1ccc(OCc2ccccc2)cc1)CN1CCCCC1 (stereo not drawn) | -5% | i | 2% | 2% | 3% | i
COc1ccc(C(C(=O)NC(C)(C)C)N(Cc2ccc(C)cc2)C(=O)CCC(=O)Nc2cc(C)on2)cc1 (stereo not drawn) | -18% | i | -22% | -7% | 2% | ?
Cc1cccc(COCC(Cc2ccccc2)N2CCN(C(=O)c3ccc(C(F)(F)F)cc3)CCC2=O)c1 (stereo not drawn) | -2% | 12µM* | -29% | 7% | ? | 21µM*
COc1cccc(-n2ccnc2SCC(=O)Nc2cccc(C)c2C)c1 | . | ? | . | . | . | i
SMILES | HT1080NT lethal | KB-V1 cytotox | HT1080 IDH1KD tx | SW480 rereplic | MCF10A rereplic | KB-3-1 cytotox
COC(=O)c1ccc(CNC(=O)c2ccc(S(=O)(=O)N(C)c3ccccc3OC)cc2)cc1 | -8% | i | -5% | -4% | ? | i
Cc1ccc(C2=NC(=O)/C(=C/c3cc(O)c(O)c(Br)c3)S2)cc1 | -11% | ? | -17% | 8.2µM* | ? | i
O=C(NC1=NCCS1)c1cc(-c2cccc(Br)c2)nc2ccccc12 | -1% | 15µM* | -18% | 19% | ? | ?
Cc1ccc(-n2nnnc2SCC(=O)N2CCCCC2)cc1 | 3% | 9.2µM* | -1% | -4% | 1% | i
COc1ccc2c(C)nc(Nc3nc(C)cc(C)n3)nc2c1 | 0.45µM* | ? | 0.89µM* | 5.2µM* | 24% | i
Cc1ccc(/C=C2/SC(=O)N(CC(=O)N3CCOCC3)C2=O)s1 | 5% | 21µM* | 9% | -2% | 5% | i
C=CCn1c(NC(=O)c2ccc(C)cc2)nc2ccccc21 | 2% | i | 5% | 5% | ? | i
CCCN(CC(=O)Nc1ccc(Cl)cc1Cl)C(=O)/C=C/c1ccco1 | ? | ? | ? | -4% | 9.2µM* | ?
CC(C)(C)c1ccc(C(O)CCCN2CCC(C(O)(c3ccccc3)c3ccccc3)CC2)cc1 (stereo not drawn) | -13% | i | -19% | -2% | ? | i
CCOc1ccc(NC(=O)COc2cccc3cccnc23)cc1S(=O)(=O)N1CCCC1 | -14% | 21µM* | ? | . | . | ?
COc1ccc(N(CC(=O)NCCSCc2ccccc2C)S(=O)(=O)c2ccccc2)cc1 | ? | 15µM* | ? | 13% | ? | ?
CC1=C(C(=O)OC2CCCC2)C(c2ccc(Cl)cc2)CC(=O)N1 (stereo not drawn) | . | i | . | . | . | i
CCN(CC)c1ccc(NC(=O)c2ccccc2F)cc1 | ? | ? | 16µM* | 18µM* | ? | 16µM*
CN(C)CCCOc1ccc2c(c1)Sc1ccccc1CC2=O | 2% | 10µM* | 1% | 0% | ? | i
